The list is not random: actives were taken first. Their share in the collection is about 2.3%.
CHRM1 PAM = human M1 muscarinic receptor positive allosteric modulators, primary screen, CHO-K1 cells, Fluo-8 calcium fluorescence, 1536-well; Muscarinic acetylcholine receptor M1 (Homo sapiens), P11229; CHO-K1 hM1, ACh EC20; 0% = ACh EC20, 100% = maximal ACh; activation, % at 3 µM; hit rate 0.088% among 360,000; AID 588819, 2011; in the data active = activation above about 19%, passing the limit was not always enough
Target sequence (P11229 whole entry, looked up): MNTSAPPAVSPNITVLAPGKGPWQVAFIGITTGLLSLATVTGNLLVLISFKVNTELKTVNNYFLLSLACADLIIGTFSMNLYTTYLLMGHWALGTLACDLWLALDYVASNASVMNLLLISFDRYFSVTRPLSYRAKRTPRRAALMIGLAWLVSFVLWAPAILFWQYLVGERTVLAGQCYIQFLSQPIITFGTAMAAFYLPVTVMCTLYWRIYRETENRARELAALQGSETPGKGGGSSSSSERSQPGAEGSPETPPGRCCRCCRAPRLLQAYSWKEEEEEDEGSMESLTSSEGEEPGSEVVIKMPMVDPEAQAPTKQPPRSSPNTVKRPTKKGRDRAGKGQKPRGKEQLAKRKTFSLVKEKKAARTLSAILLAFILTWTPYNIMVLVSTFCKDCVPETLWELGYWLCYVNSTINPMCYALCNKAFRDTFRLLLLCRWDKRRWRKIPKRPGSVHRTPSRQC
M1 PAM parental = nonselective calcium activators in parental CHO-K1 cells, primary screen, counter-screen for M1 PAM project, cell-based, Fluo-8 calcium fluorescence, full deck, 1536-well; ATP EC20; 0% at ATP EC20, 100% at ATP max; activation, % at 3 µM; hit rate 0.02% among 360,000;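 active = activation above the run cutoff, the mean activation of all test compounds plus 3 SD, cut at about 40% in these data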;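 note: peak over basal fluorescence ratio in a 140 s read after ATP addition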
CHO-K1 Ca antag = counter-screen for M1 antagonists: effect in parental CHO-K1 cells; ATP-induced calcium, Fluo-8 fluorescence; AID 602250; inhibition, % at 3 µM; hit rate 0.6% among 360,000;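 active = inhibition above a per-plate cutoff, the plate's mean sample inhibition plus 3 SD, cut at about 24% in these data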;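 note: 0% = DMSO plus EC80 ATP and 100% = DMSO alone without ATP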
CHRM1 agonist = human M1 muscarinic receptor agonists, primary screen, Fluo-8 calcium fluorescence, CHO-K1 cells, HTS. CHO-K1 hM1, agonist mode; 0% DMSO, 100% acetylcholine EC100. Muscarinic acetylcholine receptor M1 (Homo sapiens), P11229. hit rate 0.33% among 360,000. activation, % at 3 µM. AID 588814, 2011;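 active = activation above the run's mean compound activation plus 3 SD, cut at about 16% in these data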;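 note: peak over basal fluorescence ratio within a 140 s kinetic read after compound addition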
M1 ag parental = counter-screen for M1 agonists: effect in parental CHO-K1 cells; AID 602248, 2012; Fluo-8 calcium fluorescence; scaled to maximal ATP response, vehicle zero; hit rate 0.48% among 360,000; activation, % at 3 µM; in the data active = activation above about 15%;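 note: untransfected CHO-K1 host cells lacking M1 receptor as counterscreen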
M1 antag = human M1 muscarinic receptor antagonists, primary screen, CHO-K1 cells, Fluo-8 calcium fluorescence, 1536-well. Muscarinic acetylcholine receptor M1 (Homo sapiens), P11229. CHO-K1 hM1, ACh EC80 antagonist. inhibition, % at 3 µM. hit rate 1.3% among 360,000. AID 588852, 2011;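 active = percent inhibition above its own plate's cutoff, namely the mean of that plate's compound wells plus 3 SD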;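 note: peak over basal fluorescence ratio during 140 s after agonist addition; 0% = ACh EC80 plus DMSO and 100% = DMSO alone without agonist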
The depositor's hits bear a star; . = no result given.

SMILES | CHRM1 PAM | M1 PAM parental | CHO-K1 Ca antag | CHRM1 agonist | M1 ag parental | M1 antag
CCOC(CNC(=O)C(=O)Nc1cc2c3c(c1)CCC(=O)N3CCC2)OCC | -2 | -16 | -8 | -3 | 0 | -1
CN1CCN(C2=Cc3ccccc3Sc3cc(F)ccc32)CC1 | -20 | 17 | -8 | -4 | 1 | 80*
CCOc1cc(OCC)cc(C(=O)N2CCC[C@@H]2C(=O)N2CCC[C@@H]2C(=O)NCc2ccccc2Cl)c1 | . | -4 | 10 | . | 17* | .
COc1ccc(N2CCN(C(=O)CCS(=O)(=O)c3ccc(OC)cc3)CC2)cc1 | -1 | 20 | -11 | -5 | 3 | 2
O=C(NCc1ccco1)c1ccccc1NS(=O)(=O)c1ccc(Br)s1 | -1 | 0 | 24* | 1 | 8 | -2
O=C(CC[C@H]1O[C@@H](n2ccc(=O)[nH]c2=O)[C@H](O)[C@@H]1O)N1CCN(Cc2cccc3ccccc23)CC1 | -1 | 0 | -9 | -4 | 0 | -18
CCCCN1C(=O)Cc2c1nc(N)c1c(N)nc(N(CCC)CCC)c(C#N)c21 | 0 | -9 | 25* | -2 | 0 | 13
Cc1onc(-c2ccccc2)c1CNC(=O)Nc1ccccc1 | 6 | -9 | 4 | 2 | 1 | -7
CCC(=O)c1ccc(OCC(=O)OCC(=O)Nc2ccc(C)c(S(=O)(=O)N3CCCCC3)c2)cc1 | -17 | 2 | -4 | 3 | 16* | 17
CC(C)N1CCCC(C)(C(=O)Nc2ccccc2)C1 (stereo not drawn) | 2 | 14 | -10 | -3 | 1 | 4
CC1CN(C(=O)CCC(=O)N2CCOCC2)c2ccccc2O1 (stereo not drawn) | 5 | -8 | 3 | 1 | 1 | -8
N#Cc1ccccc1S(=O)(=O)N1CCN(CC(O)CN2CCOCC2)CC1 (stereo not drawn) | 7 | 10 | -12 | -5 | 1 | -4
O=C(Nc1ccc2nc(SCc3ccc(Cl)cc3)sc2c1)c1ccccc1C(=O)N1CCOCC1 | -9 | 6 | 11 | -2 | 3 | 29*
Cc1ccc2c(c1)C(=O)N1[C@H]3c4ccccc4OC[C@@H]3[C@H](c3ccccc3)[C@]1(C)C(=O)N2 | -30 | 10 | -5 | -8 | 0 | 65*
C(=C\c1ccccc1)/CN1CCN(C(c2ccnc3ccccc23)c2nnnn2C2CCCCC2)CC1 (stereo not drawn) | -26 | 15 | -20 | -7 | 0 | 17
CCN(CC)C(=O)c1ccc(COc2ccc(Cl)c(C)c2)o1 | -10 | 4 | 20 | 4 | 10 | 32*
O=C(Cc1ccc(Cl)c(Cl)c1)Nc1cccc(S(=O)(=O)N2CCOCC2)c1 | -7 | -12 | 4 | -4 | 3 | 23
CC(=O)NN1C(=O)/C(=C/c2ccc(Br)o2)SC1=S | 21* | 9 | -9 | -3 | 1 | -3
COc1cc(-c2nc3ccccn3c2NCC2CCCO2)ccc1O (stereo not drawn) | -13 | 14 | -2 | 2 | 5 | 24*
Cc1ccc(C(C)C)cc1OCC(=O)Nc1ccc(-n2cnnn2)cc1 | 5 | -3 | -2 | 0 | 1 | -9
Cc1cc(OCC(=O)Nc2ccncc2)cc(C)c1Br | -11 | -5 | 25* | 10 | 10 | 7
CC(=O)c1cccc(NC(=S)NC(=O)Cc2ccc(Cl)cc2)c1 | 12 | 34 | -12 | 21* | 9 | -3
COc1ccc(C(=O)/C=C2/C(=O)Nc3ccccc32)cc1OC | 24 | 2 | -8 | 18* | 2 | 33*
COc1cc(/C=C2\SC(=S)N(Nc3ncc(C(F)(F)F)cc3Cl)C2=O)ccc1O | -4 | 7 | 22 | 11 | 15 | 30*
COc1ccc(CCN2C(=O)c3ccccc3C2c2nnnn2-c2c(C)cccc2C)cc1OC (stereo not drawn) | . | 18 | -16 | . | 2 | .
COCCN(C(=O)Cc1cccs1)C(C(=O)NCc1ccc(OC)cc1)c1ccc(C)cc1 (stereo not drawn) | 0 | 6 | -14 | -1 | 8 | -20
CN(C)C(=O)COn1c(SCC(=O)N(C)C)nc2ccccc2c1=O | -1 | 12 | 3 | -2 | 0 | 4
COc1cc(C(=O)NCC(c2cccs2)N2CCOCC2)ccc1OCc1ccccc1 (stereo not drawn) | 4 | -12 | 27* | -1 | 1 | 3

High-throughput results deposited in PubChem BioAssay by The Scripps Research Institute Molecular Screening Center.
